Here are results for ten compounds from PubChem BioAssay (Tox21).

Assay [1] can be described thus: qHTS assay to identify small molecule agonists of the RXR signaling pathway - cell viability counter screen (AID 1159529). Also: nearly all actives have a fitted effect of over 50% in size. Also: potency is read from the fitted curve at half-maximal effect. A digest of the protocol:
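Viability read-out for the RXR-alpha agonist qHTS: luminescent CellTiter-Glo signal after 30 min at RT. HEK 293T bla reporter cells, 2% charcoal-stripped FBS, 16 hr compound incubation; tetraoctyl ammonium bromide as cytotoxic control.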
(Quantitative high-throughput screening tests each substance at several concentrations.)

Assay [2] is described as follows: qHTS assay to identify small molecule antagonists of the retinoid acid receptor (RAR) signaling pathway - cell viability counter screen (AID 1159551). Also: nearly all actives have a fitted effect of over 35% in size. Also: potency is read from the fitted curve at half-maximal effect. A digest of the protocol:
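Measured by luminescent ATP detection, viability reflects C3RL4 cells treated 6 h at 37 C with test chemicals in the presence of 1 uM (final) retinol.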

A short description of assay [3]: qHTS assay to identify small molecule antagonists of the retinoic acid receptor (RAR) signaling pathway (AID 1159552; also: nearly all actives have a fitted effect of over 50% in size; also: potency is read from the fitted curve at half-maximal effect). A digest of the protocol:
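Using a RARE-driven luciferase construct in C3RL4 cells, retinol at 1 uM final provided the agonist stimulus while compounds were co-applied. After 6 hours at 37 C, luminescence was recorded to flag inhibitors of retinol signaling.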

Assay [4] can be described thus: qHTS assay to identify small molecule agonists of the retinoic acid receptor (RAR) signaling pathway (AID 1159553). A digest of the protocol:
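6 hr compound exposure (DMSO vehicle) of overnight-plated C3RL4 RARE-luc cells at 37 C; luminescence quantified after 30 min RT with luciferase reagent.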

The nature of assay [5]: qHTS assay to identify small molecule antagonists of the estrogen related receptor (ERR) signaling pathway from Tox21 library - cell viability counter screen (AID 1224834). Also: nearly all actives have a fitted effect of over 30% in size. Also: potency is read from the fitted curve at half-maximal effect. A digest of the protocol: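 Seeded ERR cells were rested 6 h at 37 C/5% CO2 before compounds, positive and negative controls or DMSO were added. Incubation continued for 17.5 h, and viability was then quantified by CellTiter-Fluor fluorescence.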

Assay [6] deals with Luciferin 4-monooxygenase (Photinus pyralis) (UniProt P08659). The assay is described as follows: qHTS assay to identify small molecule inhibitors of firefly luciferase (AID 1224835). Also: nearly all actives have a fitted effect of over 25% in size. Also: potency is read from the fitted curve at half-maximal effect. A digest of the protocol:
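Inhibition of purified Photinus luciferase is measured by luminescence. Substrate levels (D-luciferin, ATP) sit at their KM values. Each compound is tested in a concentration series.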

A short description of assay [7]: qHTS assay to identify small molecule agonists of the constitutive androstane receptor (CAR) signaling pathway - cell viability counter screen (AID 1224836). Also: nearly all actives have a fitted effect of over 45% in size. Also: potency is read from the fitted curve at half-maximal effect. A digest of the protocol: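 Multiplexed viability check: HepG2-CYP2B6-hCAR cells, 15-point compound dosing, 0.75 uM PK11195 final, 23 h at 37 C, CellTiter-Fluor fluorescence.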
The nature of assay [8]: qHTS assay to identify small molecule antagonists of the constitutive androstane receptor (CAR) signaling pathway - cell viability counter screen (AID 1224837). Also: nearly all actives have a fitted effect of over 45% in size. Also: potency is read from the fitted curve at half-maximal effect. A digest of the protocol:
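To flag cytotoxic false antagonists, HepG2 hCAR/CYP2B6-2.2kb cells were treated 23 hr with 15-concentration compound series and 50 nM CITCO at 37 C/5% CO2; CellTiter-Fluor fluorescence was the measured end point.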

In assay [9] the target is Nuclear receptor subfamily 1 group I member 3 (Homo sapiens) (UniProt Q14994). As to the kind of experiment: qHTS assay to identify small molecule antagonists of the constitutive androstane receptor (CAR) signaling pathway (AID 1224838).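 Also: HepG2 cells stably expressing hCAR with CYP2B6 luciferase reporter stimulated by CITCO; nearly all actives have a fitted effect of over 40% in size.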 Also: potency is read from the fitted curve at half-maximal effect. A digest of the protocol:
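Human hepatoma HepG2 cells expressing hCAR and a CYP2B6 promoter (2.2 kb) luciferase construct; compound titration (15 points) with 50 nM CITCO final, 24 h at 37 C/5% CO2; luminescence via ONE-Glo after 30 min at room temperature.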

Assay [10] shares this target. As to the kind of experiment: qHTS assay to identify small molecule agonists of the constitutive androstane receptor (CAR) signaling pathway (AID 1224839).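 Also: HepG2 cells stably carrying human CAR and a CYP2B6 luciferase reporter; series mostly up to about 92 µM; nearly all actives have a fitted effect of over 15% in size.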 A digest of the protocol:
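Using human hepatoma HepG2 cells engineered with hCAR and a CYP2B6-2.2kb reporter, 15-concentration compound series were incubated 24 h alongside PK11195 at 0.75 uM final, with luminescence quantified afterwards.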

A short description of assay [11]: qHTS assay to identify small molecule antagonists of the estrogen related receptor signaling pathway with the pleiotropic PPARgamma coactivator (PGC) from Tox21 10K library - cell viability counter screen (AID 1224840; active = well fitted cell-killing curve with a large enough effect in the repeat runs, not every such curve was filed as active; also: nearly all actives have a fitted effect of over 40% in size; also: potency is read from the fitted curve at half-maximal effect). A digest of the protocol:
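Seeded PGC/ERR cells (2,000/well, 6 h, 37 C/5% CO2) get compound by pin tool; 17.5 h incubation at 37 C; CellTiter-Fluor added, 30 min, fluorescence measured.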

A short description of assay [12]: qHTS assay to identify small molecule antagonists of the estrogen related receptor signaling pathway with the pleiotropic PPARgamma coactivator (PGC) from Tox21 10K library (AID 1224841; call rule not given here; also: actives are mostly falling curves and most rising ones were filed inactive; nearly all actives have a fitted effect of over 50% in size; also: potency is read from the fitted curve at half-maximal effect). A digest of the protocol:
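Test chemicals dissolved in DMSO were applied to pre-incubated (6 h) PGC/ERR cells at 2,000 cells/well for an 18 h, 37 C treatment; reporter luminescence was then read using One-Glo.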

Assay [13] can be described thus: qHTS assay to identify small molecule agonists of the estrogen related receptor signaling pathway with the pleiotropic PPARgamma coactivator (PGC) from Tox21 10K library (AID 1224842). Also: nearly all actives have a fitted effect of over 15% in size. A digest of the protocol:
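Luminescence from One-Glo (30 min, room temperature) measured after PGC/ERR cells had 18 h at 37 C with pinned compound (23 nL in DMSO). Cells had been seeded at 2,000 per well and pre-incubated 6 h.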

The target of assay [14] is Thyrotropin receptor (Homo sapiens) (UniProt P16473). The assay is described as follows: qHTS assay to identify small molecule agonists of the thyroid stimulating hormone receptor (TSHR) signaling pathway (AID 1224843; calls by dose curve; also: nearly all actives have a fitted effect of over 45% in size). A digest of the protocol:
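Agonist activity read as cAMP rise via d2/cryptate HTRF competition, 1 h room-temperature detection, in HEK293 cells expressing TSHR. Fifteen-point titrations, each run in triplicate, with a 30 min room-temperature incubation beforehand.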

Molecules are shown by their SMILES. Inconclusive results are not listed. Activity calls are given as the source filed them. Unless noted, calls follow the shape of the dose curve; as a rule, active = well fitted curve in the direction sought with a large enough effect in the repeat runs; inconclusive = weak or mixed curves; inactive = no such curve, though single readings can be large; an effect the other way counts as inactive or inconclusive.

Sequence of Luciferin 4-monooxygenase (Photinus pyralis) (P08659 whole entry, looked up): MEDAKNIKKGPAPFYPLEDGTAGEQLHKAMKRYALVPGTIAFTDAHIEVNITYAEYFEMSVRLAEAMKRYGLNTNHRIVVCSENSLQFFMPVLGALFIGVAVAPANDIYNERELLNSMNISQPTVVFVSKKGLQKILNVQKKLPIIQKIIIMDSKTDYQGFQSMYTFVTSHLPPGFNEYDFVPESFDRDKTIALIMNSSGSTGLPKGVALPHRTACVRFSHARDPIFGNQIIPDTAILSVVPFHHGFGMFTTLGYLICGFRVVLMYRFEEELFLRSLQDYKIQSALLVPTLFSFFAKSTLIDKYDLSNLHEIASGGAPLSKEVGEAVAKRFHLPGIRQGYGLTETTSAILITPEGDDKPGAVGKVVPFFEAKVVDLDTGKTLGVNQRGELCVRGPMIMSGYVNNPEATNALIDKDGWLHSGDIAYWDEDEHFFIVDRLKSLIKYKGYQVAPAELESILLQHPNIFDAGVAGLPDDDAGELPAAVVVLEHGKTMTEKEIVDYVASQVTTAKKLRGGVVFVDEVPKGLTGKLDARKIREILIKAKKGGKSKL
Sequence of Nuclear receptor subfamily 1 group I member 3 (Homo sapiens) (Q14994 whole entry, looked up): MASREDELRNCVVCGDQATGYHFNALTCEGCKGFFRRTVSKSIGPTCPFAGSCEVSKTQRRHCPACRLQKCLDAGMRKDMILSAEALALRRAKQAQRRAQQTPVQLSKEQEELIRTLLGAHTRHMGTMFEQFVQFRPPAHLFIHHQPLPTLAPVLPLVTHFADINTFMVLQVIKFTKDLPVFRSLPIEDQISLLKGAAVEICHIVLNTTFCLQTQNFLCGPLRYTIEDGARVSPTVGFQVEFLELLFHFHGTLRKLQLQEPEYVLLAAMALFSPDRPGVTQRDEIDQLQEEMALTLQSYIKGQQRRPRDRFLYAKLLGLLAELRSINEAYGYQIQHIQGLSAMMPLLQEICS
Sequence of Thyrotropin receptor (Homo sapiens) (P16473 whole entry, looked up): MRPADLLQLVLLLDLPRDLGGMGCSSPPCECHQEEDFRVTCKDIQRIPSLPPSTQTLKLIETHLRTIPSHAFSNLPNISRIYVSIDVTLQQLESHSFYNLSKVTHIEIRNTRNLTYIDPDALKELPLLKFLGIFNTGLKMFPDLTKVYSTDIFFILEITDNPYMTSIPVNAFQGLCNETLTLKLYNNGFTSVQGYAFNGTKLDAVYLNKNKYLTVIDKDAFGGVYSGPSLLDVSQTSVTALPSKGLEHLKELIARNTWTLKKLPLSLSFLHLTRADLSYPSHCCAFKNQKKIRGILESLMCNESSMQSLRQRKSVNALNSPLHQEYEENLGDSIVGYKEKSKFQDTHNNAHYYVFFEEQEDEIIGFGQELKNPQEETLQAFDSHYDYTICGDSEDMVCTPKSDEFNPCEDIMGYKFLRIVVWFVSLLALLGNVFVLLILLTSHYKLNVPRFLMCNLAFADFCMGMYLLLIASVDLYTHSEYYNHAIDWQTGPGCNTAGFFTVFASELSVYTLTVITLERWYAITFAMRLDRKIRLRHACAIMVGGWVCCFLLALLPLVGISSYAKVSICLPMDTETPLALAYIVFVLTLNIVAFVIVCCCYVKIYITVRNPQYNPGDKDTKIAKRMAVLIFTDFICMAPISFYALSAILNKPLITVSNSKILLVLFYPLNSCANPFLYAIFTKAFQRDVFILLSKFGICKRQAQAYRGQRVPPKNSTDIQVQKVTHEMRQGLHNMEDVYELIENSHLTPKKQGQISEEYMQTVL

Take `O=[N+]([O-])C(Br)Br`: the Potency result in [1], in [2], in [3], in [4], in [5] and in assay [7] was “inactive” in each case. For the same compound, the Potency result in assay [8], in [9], in assay [10], in [11], in [12] and in assay [13] was “inactive” in each case. For the same compound, the Potency result in assay [14] was “inactive”. In assay [6], the Potency was 28.3 µM (active).
Regarding `O=P(Cl)(Cl)Cl`, the Potency entry in [1], in assay [2], in assay [3], in [4], in [5] and in assay [6] was “inactive” each time. Further, the Potency entry in assay [7], in [8], in assay [9], in [10], in assay [11] and in assay [14] was “inactive” each time.
Turning to `CC(=O)[O][Pb]([c]1ccccc1)([c]1ccccc1)[c]1ccccc1`, the Potency in assay [1] was 2.45 µM (active); in assay [2], 9.69 µM (active); in [3], 0.486 µM (active); in assay [5], 2.73 µM (active); in [6] it was 22.4 µM (active); in assay [7] it was 5.45 µM (active). In addition, the Potency in [9] is 1.54 µM (active); in assay [11] it was 3.06 µM (active); in [12] it was 6.86 µM (active). In addition, the Potency result in [10] and in assay [13] was “inactive” each time.
`OCC(Br)CBr` (stereo not drawn): the Potency result in assay [1], in assay [2], in assay [5], in [6], in [7] and in [8] was “inactive” throughout. Moreover, the Potency result in assay [9], in [10], in assay [11] and in assay [14] was “inactive” throughout.
With `[F][Sn]([c]1ccccc1)([c]1ccccc1)[c]1ccccc1`, the Potency in assay [1] was 0.692 µM (active); in assay [2], 17.2 µM (active); in assay [3], 0.243 µM (active); in assay [5], 1.09 µM (active); in assay [6], 5.03 µM (active); in assay [7] it was 1.09 µM (active). The figures for the Potency in assay [8] and in [11] were 1.09 µM (active) and 0.611 µM (active), respectively. Moreover, the Potency result in assay [13] is “inactive”.
With `COP(=O)(OC)O/C(=C\Cl)c1cc(Cl)c(Cl)cc1Cl`, the Potency result in assay [1], in [2], in assay [4], in [6], in assay [7] and in assay [8] was “inactive” each time. Also, in assay [13], the Potency entry is “inactive”. In assay [12], the Potency is 5.45 µM (active).
`Cc1ccc(C)c2ccccc12`: the Potency entry in [1], in assay [2], in assay [5], in [6], in assay [7] and in [8] was “inactive” throughout. For the same compound, the Potency result in assay [9], in [10] and in assay [11] was “inactive” in each case.
On to `C=CCBr`, for which the Potency result in [1], in [2], in assay [5], in assay [6], in assay [7] and in assay [8] was “inactive” throughout. In addition, the Potency entry in assay [9], in assay [10], in [11] and in assay [14] was “inactive” each time.
On to `CCCCN(CCCC)C(=S)[S-].CCCCN(CCCC)C(=S)[S-].[Ni+2]`, for which the Potency result in assay [1], in [2], in assay [3], in assay [6], in assay [7] and in assay [8] was “inactive” in each case. Further, the Potency result in [11] and in assay [13] was “inactive” in each case. Further, the Potency in assay [12] was 0.237 µM (active).
As to `COc1cnc(OC)n2nc(NS(=O)(=O)c3c(OCC(F)F)cccc3C(F)(F)F)nc12`, the Potency entry in [1], in assay [2], in assay [5], in [6], in assay [7] and in [8] was “inactive” each time. Further, the Potency entry in assay [9], in [10], in assay [11], in [12] and in assay [13] was “inactive” each time.
